Laboratory results taken from PubChem BioAssay AID651812 (National Center for Advancing Translational Sciences (NCATS), 2012).
Among all 2,100 compounds or so, about 650 (31%) were called active. Not shown: some 16% with an inconclusive outcome. This is one part of the list. Unmarked numbers belong to inactive results. The call rests on the fitted dose curve; in most records, active means well fitted inhibition curve with a large enough effect; inconclusive means small, poorly fitted or top-dose-only effect; inactive means flat fitted curve, though single readings scatter.

Assay: qHTS for inhibitors of Vif-A3G interactions: Cherry picks; further: nearly all actives have a fitted effect of over 80% in size; on activity, negative = fluorescence increase: % of control where 0% means no effect
Conditions: HeLa A3G-eYFP + Vif (tagged APOBEC3G with the HIV-1 protein that degrades it), 24 h; Potency: eYFP fluorescence increase; series mostly up to 36.9 µM; activity, negative = fluorescence increase: at the top concentration
Description: The recent discovery and characterization of host restriction factors, which provide a potent defense to invading retroviruses, has provided new targets for antiviral drug development. APOBEC3G (A3G) and APOBEC3F (A3F) are potent cytidine deaminases that block HIV-1 replication; HIV-1 expresses the Vif protein, which counteracts A3G and A3F by binding to them and inducing their proteasomal degradation. The Vif-A3G and Vif-A3F interactions provide two potential targets for development of small molecules which can interfere with the ability of Vif to degrade A3G or A3F. […] To identify inhibitors that can interfere with Vif mediated degradation of A3G and A3F, we have developed Hela cell lines that stably express A3G or A3F tagged with eYFP at the C-terminal end (A3G-eYFP or A3F-eYFP, respectively) and Vif. In the absence of an inhibitor, Vif induces degradation of A3G-eYFP and A3F-eYFP, and the cells are not fluorescent. In the presence of an inhibitor, it is expected that Vif will be unable to degrade A3G-eYFP and/or A3F-eYFP, resulting in an increase in yellow fluorescence. In this assay, Vif A3G was screened against the cherry picks ordered from the MLSMR. NIH Chemical Genomics Center [NCGC] NIH Molecular Libraries Probe Centers Network [MLPCN] MLPCN Grant: MH093245 Assay Submitter (PI): Vinay Pathak, National Cancer Institute
A3G-Vif cells were harvested from T225 flask and resuspended in phenol free OPTI-MEM medium with 5% FBS. Then 5 uL of 140,000 cells/mL resuspended cells was dispensed into each well of low base Aurora COC 1,536-well plates (black walled, clear bottom) using a Multidrop Combi dispenser. After overnight culture at 37 deg C with 5% CO2, a total of 23 nL of compounds at 5 selected concentrations from the NPC or positive control (2 mM stock of MG132) in DMSO was transferred to each well of the assay plate using a pintool (Kalypsys, San Diego, CA), and the plates were further incubated at 37 deg C with 5% CO2 for 24 hours. After that, the plates were measured on Acumen Explorer (TTP Lab Tech). The fluorescence was detected by 488 nm/Ex and […].
Potency means the concentration at half of the fitted maximal effect.

Compound | activity, negative = fluorescence increase | Potency
CC1(C(=O)NCc2ccc(F)c(F)c2)Cc2c(-c3cccc(C(N)=O)c3)ccnc2O1 (stereo not given) | -4.8% | –
CN(C)c1ccc(/C=C/c2ccnc3ccc(-c4ccccc4)cc23)cc1 | – | 18.4 µM (active)
CN(C)c1ccc(/C=C2\Oc3ccc(C#Cc4cccc(N)c4)cc3C2=O)cc1 | – | 14 µM (active)
O=c1c2ccccc2nc(/C=C/c2ccc([N+](=O)[O-])o2)n1CCCO | – | 18.4 µM (active)
Oc1sc(C=Nc2ccccc2)c2ccccc12 | – | 16.4 µM (active)
C/C(CC(=O)NCc1ccco1)=N\NC(=O)COc1ccc(Cl)cc1Cl | -8.79% | –
Cc1nnc(N2C(=O)c3cccc4c([N+](=O)[O-])ccc(c34)C2=O)s1 | – | 18.4 µM (active)
Cc1sc2nc(SCC(=O)N3CCOCC3)[nH]c(=O)c2c1-c1ccccc1 | 8.43% [at 46.1 µM] | –
COc1ccc(/C=N\NC(=O)c2ccccc2F)cc1COc1ccc(F)cc1F | -9.87% | –
Cc1ccccc1OCC(=O)NNC(=O)Nc1ccc(Cl)cc1 | 1.15% | –
COc1cc2cc(-c3ccc(OC)c(OC)c3C)nc(N)c2cc1OC | -18.8% | –
Nc1c(C(=O)Nc2ccc(S(=O)(=O)N3CCCC3)cc2)sc2nc3ccc(OC(F)(F)F)cc3cc12 | – | 20.6 µM (active)
COc1ccc(NC(=O)C2(C)Cc3c(-c4cccc(C(N)=O)c4)ccnc3O2)cc1 (stereo not given) | -5.15% | –
COC(=O)[C@@]1(Cc2ccccc2)[C@@H]2C(=CC(=O)[C@H]2CC(=O)C(=O)N(C)C)CN1C(=O)c1ccccc1 | 0.342% | –
Cc1ccc2[nH]c3c(c2c1)CCCC3NC(=O)CCl (stereo not given) | 0.871% | –
Nc1nn(-c2ccccc2)c(N)c1N=Nc1ccccc1 | -22.3% | –
Cc1ccc(O)c(NC(=O)c2cc(-c3ccccc3O)no2)c1 | – | 20.6 µM (active)
Cc1ccc2nc(/C(C#N)=C\c3ccc([N+](=O)[O-])o3)[nH]c2c1 | – | 3.26 µM (active)
Cc1ccc2c(Cl)c(C)c(N3CCCC3)nc2n1 | 0.2% [at 46.1 µM] | –
COc1ccc(-n2c(O)c(/C=N/NS(=O)(=O)c3cc(C)ccc3C)c3ccccc3c2=O)cc1OC | – | 16.4 µM (active)
N#C/C(=C\c1cccnc1)c1nc2ccccc2[nH]1 | -5.97% | –
Cc1ccc(CSc2nc(-c3ccc(C(C)(C)C)cc3)nc3cc(=O)[nH]n23)cc1 | 0.591% [at 46.1 µM] | –
CCOc1ccc(Br)cc1C1C(C(=O)OC)=C(N)Oc2cc(N(C)C)ccc21 (stereo not given) | -9.94% | –
CN1/C(=C\C=C(C#N)C#N)C(C)(C)c2ccccc21 | – | 20.6 µM (active)
O=C1/C(=C/c2ccccc2)CN(C(=O)CCN2CCOCC2)C/C1=C\c1ccccc1 | -8.81% | –

Compound | activity, negative = fluorescence increase | Potency
Cc1ccc(-c2nc(SCCOc3ccccc3C)n3[nH]c(=O)cc3n2)cc1 | 6.77% [at 46.1 µM] | –
Nc1nonc1-c1nc2ccccc2n1CC(=O)Nc1cccc(C(F)(F)F)c1 | – | 25.9 µM (active)
O=C(Nc1nnc(-c2ccc3c(c2)CCCC3)o1)c1c(F)cccc1F | 10.8% [at 46.1 µM] | –
Cc1cc(C)c2nc(SCC(=O)N3CC(=O)Nc4ccccc43)c(C#N)cc2c1 | – | 12.5 µM (active)
COc1ccc2nc3ccccc3nc2c1NC(=O)c1ccc(Cl)cc1 | – | 20.6 µM (active)
CC1=CN2C(=N)/C(=C/c3ccc([N+](=O)[O-])o3)C(=O)N=C2S1 | – | 9.94 µM (active)
CN(/N=C/c1ccc(N(C)C)cc1)C1=NS(=O)(=O)c2ccccc21 | – | 17.7 µM (active)
CN(C)c1ccc(/C=C/C=C/c2ccnc3ccccc23)cc1 | – | 5.8 µM (active)
Cc1noc(C)c1COc1cccc(C(=O)OC(C)C(=O)Nc2ccc3c(c2)OCO3)c1 (stereo not given) | -0.108% | –
Cc1ccc(C(=O)Nc2sc(Cc3ccc4c(c3)OCO4)c(C)c2C(N)=O)cc1 | -26.3% [at 46.1 µM] | –
COC(=O)c1c(-c2ccccc2Cl)noc1/C=C/N(C)C | 0.705% | –
O=C(N/N=C\C=C\c1ccc([N+](=O)[O-])o1)c1cccs1 | – | 15.8 µM (active)
COc1ccc(-n2c(O)c(/C=N/NS(=O)(=O)c3ccc(C)c([N+](=O)[O-])c3)c3ccccc3c2=O)cc1OC | – | 11.6 µM (active)
COc1ccc(S(=O)(=O)N2c3ccccc3OCC2CC(=O)O)cc1 (stereo not given) | -10.8% | –
CCC(C)n1c(NC(=O)c2ccccc2)c(C#N)c2nc3ccccc3nc21 (stereo not given) | – | 18.4 µM (active)
COc1ccc2c(c1)/C(=C/c1cc(OC)c(OC)c(OC)c1)C(=O)N2 | -0.665% | –
Cc1nnc(SCC(=O)NCc2ccccc2F)c2nn(-c3ccc(Cl)cc3)c(C)c12 | -23.7% [at 46.1 µM] | –
CCOc1c(Cl)cc(/C=N/NC(N)=S)cc1OC | -10.8% [at 46.1 µM] | –
CN(C)c1ccc(/C=C/c2nccc3ccccc23)cc1 | – | 23.1 µM (active)
Cc1cc(-n2c(C)cc(C(=O)CCl)c2C)no1 | -5.58% | –
CCN(CC)c1ccc2c(c1)OC(N)=C(C#N)C2c1cccnc1 (stereo not given) | – | 17.7 µM (active)
CCN1C(=S)SC(=O)C1=C1C=C(C)N(Cc2ccco2)C(C)=C1 | – | 14 µM (active)
Cc1ccc(-c2cc(C(=O)N/N=C/C(Br)=C/c3ccccc3)n[nH]2)o1 | -8.76% | –
Cc1c(C)n(Cc2ccccc2)c2ccc(C(=O)NCc3ccco3)cc12 | -7.76% [at 46.1 µM] | –
C=CCOC(=O)C1=C(C)Nc2nnnn2C1c1cccs1 (stereo not given) | -3.28% | –
